# FadD28 binding: M. tuberculosis FadD28 bisubstrate binding inhibition; 0.22% of 360,000 active; inhibition, % at 12.5 µM; FadD28 bisubstrate probe binding, fluorescence polarization; in the data active means inhibition above about 8.5%, passing the limit was not always enough
# BioA inh: BioA (M. tuberculosis) enzyme inhibition; purified M. tuberculosis BioA enzyme, plate reader; inhibition, % at 9.99 µM; 0.096% of 360,000 active; in the data active means inhibition above about 40%
# FBA Mtb inh: Mtb fructose-bisphosphate aldolase inhibition | P9WQA3 | purified M. tuberculosis FBA, fluorescence read-out | inhibition, % at 1 µM | 2.3% of 360,000 active;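 further: 0% = vehicle and 100% = reference inhibitor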
# Target sequence (P9WQA3 whole entry, looked up): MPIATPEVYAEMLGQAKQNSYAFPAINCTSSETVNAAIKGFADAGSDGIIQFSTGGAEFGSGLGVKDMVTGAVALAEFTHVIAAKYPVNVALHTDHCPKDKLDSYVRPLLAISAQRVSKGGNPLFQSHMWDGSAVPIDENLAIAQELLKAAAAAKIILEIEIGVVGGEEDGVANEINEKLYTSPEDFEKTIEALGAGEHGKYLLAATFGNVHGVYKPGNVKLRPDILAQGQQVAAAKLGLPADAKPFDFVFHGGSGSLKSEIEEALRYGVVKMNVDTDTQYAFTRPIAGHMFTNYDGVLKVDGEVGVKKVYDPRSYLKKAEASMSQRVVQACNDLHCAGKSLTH
# Mtb hypoxia rep: Mtb hypoxia fluorescent reporter inhibition. fluorescence inhibition, % (concentration not given with the values). AID 1159583. 0.1% of 300,000 active. M. tuberculosis hypoxia-regulated fluorescent reporter, fluorescence; in the data active means fluorescence inhibition mostly above about 23%, no sharp cut-off; inactive means mostly below about 17%
# GDH-TPI counter-1: inhibits GDH-TPI coupling enzymes, artifact for Mtb FBA screen | GDH-TPI coupled enzyme counterscreen, NADH absorbance | inhibition, % at 4.8 µM | 1.2% of 360,000 active | AID 588335; in the data active means inhibition above about 30%;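 further: 0% = DMSO wells and 100% = wells lacking the enzyme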
# Mtb FBA inh conf: confirmation of M. tuberculosis fructose-bisphosphate aldolase inhibitors; shares compounds with FBA Mtb inh; purified M. tuberculosis FBA, fluorescence read-out; inhibition, % at 1 µM; 78% of 5,600 active; AID 651616;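 further: 0% = vehicle wells and 100% = reference inhibitor wells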
# GDH-TPI counter-2: inhibits GDH-TPI coupling enzymes, flagging Mtb FBA hits. shares compounds with FBA Mtb inh. GDH-TPI coupled enzyme counterscreen, fluorescence. inhibition, % at 1 µM. 81% of 5,600 active. AID 652141; in the data active means inhibition above about 10%
# GDH-TPI dose: GDH-TPI dose response counter-screen for Mtb FBA. shares compounds with FBA Mtb inh. GDH-TPI coupled enzyme assay, fluorescence, artifact counterscreen. 79% of 170 active. AID 652145. IC50, µM; call rule not given here
# Starred values were filed as active, the others as inactive; . = no result shown; + = active, no number. Most compounds without a hit are left out; they make up all but 2.9% or so of the library. Unless noted, no stated cut-off is given here; in the data, active means inhibition above about 27%; inactive means the rest.
SMILES,FadD28 binding,BioA inh,FBA Mtb inh,Mtb hypoxia rep,GDH-TPI counter-1,Mtb FBA inh conf,GDH-TPI counter-2,others
Cc1ccc2[nH]c(=O)c3cc(C(=O)N(CCCOC(C)C)Cc4ccco4)sc3c2c1,-2,0,28*,0,12,22,11*,
Cc1ccc(NC(=S)/C(=C(\[O-])c2ccc(Cl)s2)[n+]2cccc(CO)c2)cc1C,-1,0,-7,15,2,.,.,
C[C@@H]1CN([C@H](C)CO)C(=O)c2cc(NC(=O)Nc3ccc4c(c3)OCO4)ccc2O[C@@H](C)CCCCO[C@@H]1CN(C)S(=O)(=O)c1ccccc1,.,0,.,.,.,.,.,
CC(=NNC(=O)c1nnn(-c2nonc2N)c1CSc1ccccc1)c1ccco1,.,.,.,6,.,.,.,
COc1ccc(-c2noc(C3CCCN(C(=O)c4cccc(C)c4)C3)n2)cc1 (stereo not given),-4,0,78*,2,-4,115*,77*,
CCCNC(=O)c1oc2ccc3c(c2c1C)C(=O)CC(C)(C)O3,-3,0,36*,3,12,55*,51*,
CCn1nc2cc(C(=O)NCC34CC5CC(CC(C5)C3)C4)ccc2c1OC,2,-1,28*,6,11,14,-5,GDH-TPI dose=4*
Cc1cc(-c2ccccc2)nc(N(C)C)c1S(C)(=O)=O,-1,.,4,6,0,.,.,
COc1c2ccoc2c(OC)c2oc(=O)ccc12,-1,1,6,.,7,.,.,
Cn1ncc(N=Cc2ccccc2[N+](=O)[O-])c1C(N)=O,-1,.,-1,15,19,.,.,
CCC(C)C(NC(=O)Nc1ccc(S(N)(=O)=O)cc1)C(=O)O (stereo not given),.,.,.,5,.,.,.,
COc1ccc(C=NNC(=O)COc2ccc3ccccc3c2)c(C(=O)O)c1OC,.,.,.,7,.,.,.,
COC(CNC(=O)c1ccc2nc3ccccc3c(=O)n2c1)OC,1,-2,61*,-1,18,+,+,
C[C@@H]1CN([C@@H](C)CO)C(=O)c2cc(NS(=O)(=O)c3ccccc3)ccc2O[C@@H](C)CCCCO[C@@H]1CN(C)C(=O)c1ccccc1,.,0,.,.,.,.,.,
COc1ccc(/C=C(/NC(=O)c2cccs2)C(=O)NC(C)(C)C)cc1OC,0,-2,-3,6,13,.,.,
COC(=O)C1=C(c2ccc(F)cc2OCc2ccccc2)CC2CCC1N2C(=O)NCc1ccccc1 (stereo not given),.,.,.,12,.,.,.,
COc1ccc(Cc2noc(CN3CCCN(Cc4ccc(F)cc4)CC3)n2)cc1OC,-3,.,59*,9,-3,58*,40*,
CC(C)NC(=O)Nc1ccc2c(c1)C(=O)N([C@H](C)CO)C[C@@H](C)[C@H](CN(C)CC1CCCCC1)OCCCC[C@@H](C)O2,.,2,.,.,.,.,.,
Cc1ccc(CNC(=O)c2ccccc2NS(C)(=O)=O)cc1,-3,-2,38*,.,1,+,+,
N#Cc1ccc(-c2ccc(OCC(O)CN3CCCCC3)cc2)cc1 (stereo not given),0,0,58*,5,7,116*,81*,
Cc1ccc(S(=O)(=O)N(C)C[C@H]2Oc3ccc(NS(=O)(=O)c4ccc(Cl)cc4)cc3CC(=O)N([C@@H](C)CO)C[C@@H]2C)cc1,.,0,.,.,.,.,.,
CNc1cc(-c2cccc(OC)c2F)nc2ccnn12,-2,1,109*,.,7,90*,62*,
CCCCn1nc2cc(C(=O)NCC3CC3)ccc2c1OCC,1,-4,88*,8,7,144*,116*,
O=C(Nc1ccc2c(c1)OCO2)C1Cc2c(-c3ccc(Cl)cc3)ccnc2O1 (stereo not given),-2,-1,0,.,0,.,.,
COc1ccc(CNC(=O)Cc2c(C(=O)O)[nH]c3ccccc23)c(OC)c1,0,-2,0,3,-4,.,.,
SMILES,FadD28 binding,BioA inh,FBA Mtb inh,Mtb hypoxia rep,GDH-TPI counter-1,Mtb FBA inh conf,GDH-TPI counter-2,others
CCOC(=O)Nc1nnc(-c2ccc(OC)cc2)s1,-2,-1,52*,5,8,158*,121*,
O=C1CCCCC1Oc1ccc2ccc(=O)oc2c1 (stereo not given),-4,-1,58*,9,9,+,174*,
O=C(/C=C\c1cn(-c2ccccc2)nc1-c1ccccc1)Nc1nccs1,2,.,-1,-18,27,.,.,
O=c1c2c(nc3n1CCCCC3)-c1ccccc1CC21CCCCC1,-1,-2,1,-4,6,.,.,
O=C(NCCCN1CCOCC1)c1cc(-c2ccco2)nc2ccccc12,-2,-2,89*,2,16,115*,75*,
CCOC(=O)Nc1nnc(/C=C/c2ccc(OC)cc2)s1,-4,.,33*,7,36*,-3,-7,
C[C@H](CO)N1C[C@H](C)[C@H](CN(C)S(=O)(=O)c2ccc(F)cc2)OCCCC[C@H](C)Oc2ccc(NS(=O)(=O)c3cn(C)cn3)cc2C1=O,.,2,.,.,.,.,.,
O=C(c1cccn2c(=O)c3cc(Cl)ccc3nc12)N1CCOCC1,-1,1,45*,9,18,-3,-4,
COCC#Cc1ccc2c(c1)O[C@@H](CN(C)Cc1ccncc1)[C@@H](C)CN([C@H](C)CO)S2(=O)=O,.,0,.,.,.,.,.,
CCOC(=O)c1sc2nc(CC(=O)OC)nc(NCc3ccc(F)cc3)c2c1C,1,0,32*,9,17,+,148*,
COc1ccc2[nH]c(C(=O)NCCCN3CCCC3=O)c(C)c2c1,0,2,58*,5,-1,-5,-2,
CC(=O)c1cccc(OC(=O)C2=CC=CN3CCS(=O)(=O)N=C23)c1,-1,-2,44*,6,12,146*,152*,
Cc1ccc(-c2ccc([C@@H]3[C@H](CO)N4CCCCN(C(=O)Nc5ccccc5)C[C@@H]34)cc2)cc1,.,1,.,.,.,.,.,
C[C@@H]1CN([C@H](C)CO)C(=O)Cc2cc(NC(=O)Nc3ccc4c(c3)OCO4)ccc2O[C@H]1CN(C)C(=O)NC1CCCCC1,.,0,.,.,.,.,.,
CCn1c(C)c(CCC(=O)O)c(=O)n2nc(-c3ccccc3OC)cc12,1,-3,54*,-9,12,40*,41*,
CCOc1ccc2[nH]c3c(NCCO)ncnc3c2c1,-2,.,78*,3,1,45*,43*,
CCC(C)NC(=O)c1ccc2c(c1)N(Cc1ccccc1)C(=O)CS2 (stereo not given),-1,.,97*,-2,4,68*,78*,
CCN1CCSc2ccc(C(=O)Nc3ccc(NC(C)=O)cc3)cc21,-3,0,7,4,15,.,.,
COc1ccc2oc(=O)c(C(=O)NCc3ccco3)cc2c1,0,-2,65*,0,20,-2,-5,
Cn1c(-c2ccc(N)cc2)nc2ccccc21,-2,0,88*,8,-4,+,+,
COCCn1c(C)cc(/C=C2/SC(=O)N(C(C)C(=O)OC)C2=O)c1C (stereo not given),-1,.,0,3,6,.,.,
CO[C@H]1CN(C)C(=O)c2ccc(NC(C)=O)cc2OC[C@@H](C)N(CCC(F)(F)F)C[C@H]1C,.,2,.,.,.,.,.,
CCOC(=O)COc1nc(-c2ccccc2)cc(-c2ccco2)c1C#N,-3,.,58*,-4,13,138*,127*,
Cc1ccc2nc(-c3ccc(O)cc3)c(Nc3ccc4c(c3)OCCO4)n2c1,-6,2,36*,1,2,+,162*,
